In PubChem BioAssay (Tox21):
Records with an inconclusive call do not appear. Entries that show only a call come without a potency. Some structures have more than one record in an assay (separate samples or runs), and their calls can disagree. Calls of active or inactive are those of the source. Calls come from the whole dose curve; as a rule, active = well fitted activation curve with a large enough effect in the repeat runs; inconclusive = weak or mixed curves; inactive = flat fitted curve, though single readings scatter.
Potency is the fitted concentration of half-maximal effect.

Experiment: A CellTox Green Cytotoxicity Assay to monitor cytotoxicity in HEK293 cells - 8 hour (AID 1224884); note: nearly all actives have a fitted effect of over 35% in size
Settings: CellTox Green fluorescence; series mostly up to 76.8 µM; cytotoxicity increase: at the top concentration
Excerpt: National Center for Advancing Translational Sciences [NCATS]
NIH Chemical Genomics Center [NCGC]
U.S. Environmental Protection Agency [EPA]
National Institutes of Environmental Health Sciences [NIEHS]
National Toxicology Program [NTP]
Cell-based models are critical for drug discovery. Determining the natural cytotoxic effects resulting from test compounds is an essential research activity. A CellTox Green Cytotoxicity Assay to monitor cytotoxicity in real time of continues cell culture during 40 hours of the compound treatment was used to screen Tox21 10K library compounds in Hek293 cells. CellTox Green Cytotoxicity Assay is a nonlytic, homogeneous, biofluorescent method to measure cytotoxicity in cell culture after experimental manipulation. The assay system uses a proprietary asymmetric cyanine dye that is excluded from viable cells but preferentially stains the dead cell's DNA. […] Viable cells produce no appreciable increases in fluorescence. Therefore, the fluorescence signal produced by the binding interaction with dead cell DNA is proportional to cytotoxicity.
The mixture of Hek293 cell suspension and reagents were dispensed at 600cells/6 ul/well in 1536-well tissue culture treated black solid bottom plates using a Multidrop dispenser. After the assay plates were incubated at a 37 C/5% CO2 incubator for 5 hours, 23 nL of compounds dissolved in DMSO, positive and negative controls was transferred to the assay plate by a pintool work station. The plates were incubated at 37 C for 40 hours. The fluorescence intensity were measured at 0h, 8h, 16h, 24h, 32h and 40h time points using ViewLux plate reader during compound treatment.
In the case of `CCCCCc1cc(O)cc(O)c1`, the Potency is reported as “inactive”.
With `N[C@@H](Cc1ccc(N(CCCl)CCCl)cc1)C(=O)O` the Potency was “inactive”.
With `C[C@]12CCC(=O)C(O)=C1CC[C@@H]1[C@@H]2CC[C@]2(C)C(=O)CC[C@@H]12` the Potency was “inactive”.
In the case of `O=S(=O)(Oc1ccc(Cl)cc1)c1ccc(Cl)cc1`, the Potency is reported as “inactive”.
With `CCC(=O)O[C@H]1CC[C@H]2[C@@H]3CCC4=CC(=O)CC[C@]4(C)[C@H]3CC[C@]12C` the Potency was 34.7 µM (active) and inactive.
For `CC(C)Oc1cc(-n2nc(C(C)(C)C)oc2=O)c(Cl)cc1Cl`, the “cytotoxicity increase” value was 16.5% (inactive).
In the case of `c1nc[nH]n1`, the Potency is reported as “inactive”.
In the case of `CCCCC(CC)COC(=O)c1ccc(C(=O)OCC(CC)CCCC)c(C(=O)OCC(CC)CCCC)c1` (stereo not given), the Potency is reported as “inactive”.
With `CCN(CC)C(=O)/C(Cl)=C(\C)OP(=O)(OC)OC` the Potency was “inactive”.
For `Brc1ccc(Oc2cc(Br)c(Br)cc2Br)c(Br)c1`, the Potency was “inactive”.
For `C=CCc1ccc2c(c1)OCO2`, the Potency was “inactive”.
In the case of `O=C(O)C(F)(F)C(F)(F)C(F)(F)C(F)(F)C(F)(F)C(F)(F)C(F)(F)F`, the Potency is reported as “inactive”.
For `CCCCN(CC)c1c([N+](=O)[O-])cc(C(F)(F)F)cc1[N+](=O)[O-]`, the Potency was “inactive”.
In the case of `CC(C)(OOC(C)(C)c1ccccc1)c1ccccc1`, the “cytotoxicity increase” value is reported as 24.2% (inactive).
In the case of `Oc1cc(Cl)ccc1Oc1ccc(Cl)cc1Cl`, the Potency is reported as 50.1 µM (active) and inactive.
For `CCOCN(C(=O)CCl)c1c(C)cccc1CC`, the Potency was “inactive”.
For `C=CCc1ccc(OC)cc1`, the Potency was “inactive”.
In the case of `Cc1ccccc1[N+](=O)[O-]`, the Potency is reported as “inactive”.
With `CCCCN(CCCC)N=O` the Potency was “inactive”.
In the case of `CCN(CC)N=O`, the Potency is reported as “inactive”.
For `Nn1cnnc1`, the Potency was “inactive”.
For `CCC(C)(C)c1ccc(O)cc1`, the “cytotoxicity increase” value was 9.51% [at 35.3 µM] (inactive).
For `CCOC(=S)S`, the Potency was “inactive”.
For `COP(=S)(OC)Oc1cc(Cl)c(Cl)cc1Cl`, the Potency was “inactive”.
For `O=[N+]([O-])c1ccc(O)c([N+](=O)[O-])c1`, the Potency was “inactive”.
In the case of `CCOc1cc(C=O)ccc1O`, the Potency is reported as “inactive”.
For `O=C1C=CC(=O)C=C1`, the Potency was “inactive”.
In the case of `CCCCCCCCC(=O)NCc1ccc(O)c(OC)c1`, the Potency is reported as “inactive”.
In the case of `Nc1ccc(Cl)cc1N`, the Potency is reported as 24.5 µM (active).
With `O=P(Oc1ccccc1)(Oc1ccccc1)Oc1ccccc1` the Potency was “inactive”.
With `N#CC(Br)Br` the Potency was “inactive”.
With `CNC(=O)N(C)c1nnc(C(C)(C)C)s1` the Potency was “inactive”.
With `CCCCCCOC(=O)c1ccccc1C(=O)OCCCCCC` the Potency was “inactive”.
With `CCC(C)(c1ccc(O)cc1)c1ccc(O)cc1` the Potency was “inactive”.
In the case of `Nc1cccnc1`, the Potency is reported as “inactive”.
With `O=C(NC(=O)c1c(F)cccc1F)Nc1ccc(Cl)cc1` the Potency was “inactive”.
With `O=[N+]([O-])c1c(Cl)c(Cl)c(Cl)c(Cl)c1Cl` the “cytotoxicity increase” value was 4.51% (inactive).
In the case of `CCCCCCCCCCCOC(=O)c1ccccc1C(=O)OCCCCCCCCCCC`, the Potency is reported as “inactive”.
For `Oc1cc(Cl)c(Cl)cc1Cl`, the Potency was “inactive”.
In the case of `C#CCOS(=O)OC1CCCCC1Oc1ccc(C(C)(C)C)cc1` (stereo not given), the Potency is reported as “inactive”.
